Assay results from PubChem BioAssay (NCATS).
Results filed as inconclusive are left out. The source made the active and inactive calls. Unless noted, calls come from the whole dose curve; as a rule, active = well fitted curve in the direction sought with a large enough effect in the repeat runs; inconclusive = weak or mixed curves; inactive = no such curve, though single readings can be large; an effect the other way counts as inactive or inconclusive.

Key:
[1] = target: Cytochrome P450 2D6 (Homo sapiens) (UniProt P10635); assay: Cytochrome P450 family 2 subfamily D member 6 (CYP2D6) small molecule antagonists: luciferase biochemical (cell-free) qHTS assay (AID 1645840); note: nearly all actives have a fitted effect of over 55% in size; note: potency is the fitted concentration of half-maximal effect
Sequence of Cytochrome P450 2D6 (Homo sapiens) (P10635 whole entry, looked up): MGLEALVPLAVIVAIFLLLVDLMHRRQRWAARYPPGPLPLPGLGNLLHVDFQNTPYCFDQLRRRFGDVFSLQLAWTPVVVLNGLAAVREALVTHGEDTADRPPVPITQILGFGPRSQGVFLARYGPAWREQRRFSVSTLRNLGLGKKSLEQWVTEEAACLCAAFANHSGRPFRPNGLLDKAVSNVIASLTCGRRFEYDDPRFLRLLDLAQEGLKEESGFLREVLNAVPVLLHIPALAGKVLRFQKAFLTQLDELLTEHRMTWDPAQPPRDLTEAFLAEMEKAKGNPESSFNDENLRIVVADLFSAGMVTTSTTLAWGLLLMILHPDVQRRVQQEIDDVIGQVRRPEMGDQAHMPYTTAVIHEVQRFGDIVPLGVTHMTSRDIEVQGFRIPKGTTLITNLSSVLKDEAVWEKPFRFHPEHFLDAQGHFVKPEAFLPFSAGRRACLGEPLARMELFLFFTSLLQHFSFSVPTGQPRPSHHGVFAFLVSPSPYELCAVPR
Summary of the method: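 P450-Glo CYP2D6 system: proluciferin substrate converted by enzyme to luciferin, read by luminescence proportional to activity. Enzyme-substrate mix with compound 10 min at room temperature, then NADPH regeneration 1 h before detection reagent.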

[2] = target: Cytochrome P450 2C9 (Homo sapiens) (UniProt P11712); assay: Cytochrome P450 family 2 subfamily C member 9 (CYP2C9) small molecule antagonists: luciferase biochemical (cell-free) qHTS assay (AID 1645842); note: nearly all actives have a fitted effect of over 55% in size; note: potency is the fitted concentration of half-maximal effect
Sequence of Cytochrome P450 2C9 (Homo sapiens) (P11712 whole entry, looked up): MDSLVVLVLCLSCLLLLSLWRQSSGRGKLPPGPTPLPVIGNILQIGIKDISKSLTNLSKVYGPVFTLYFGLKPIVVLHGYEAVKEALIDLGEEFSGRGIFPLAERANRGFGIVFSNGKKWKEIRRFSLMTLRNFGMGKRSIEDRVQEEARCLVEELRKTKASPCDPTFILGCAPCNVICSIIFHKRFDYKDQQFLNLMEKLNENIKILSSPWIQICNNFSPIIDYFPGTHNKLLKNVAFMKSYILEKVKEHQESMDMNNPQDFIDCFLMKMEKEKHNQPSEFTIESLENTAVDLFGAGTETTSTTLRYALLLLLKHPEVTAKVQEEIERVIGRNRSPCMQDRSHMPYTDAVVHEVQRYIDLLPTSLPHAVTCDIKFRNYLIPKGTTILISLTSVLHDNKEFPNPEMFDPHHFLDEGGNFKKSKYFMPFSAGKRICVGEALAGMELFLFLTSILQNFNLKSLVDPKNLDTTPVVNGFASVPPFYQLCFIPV
Summary of the method: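 P450-Glo CYP2C9 system: proluciferin substrate with enzyme in mix containing 0.4% BSA, 10 min at room temperature, then NADPH regeneration solution added and incubated 1 h at 37C. Detection reagent stopped reaction; luminescence read after 20 min as RLU.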

[3] = target: N-terminal Xaa-Pro-Lys N-methyltransferase 1 (Homo sapiens) (UniProt Q9BV86); assay: Confirmatory qHTS for Inhibitors of N-terminal methyltransferase 1 (NTMT1): MTaseGlo Assay (AID 1645874; active = well fitted curve in the direction sought with a large enough effect; an effect the other way counts as inactive or inconclusive; note: nearly all actives have a fitted effect of over 65% in size; note: potency is the fitted concentration of half-maximal effect)
Sequence of N-terminal Xaa-Pro-Lys N-methyltransferase 1 (Homo sapiens) (Q9BV86 whole entry, looked up): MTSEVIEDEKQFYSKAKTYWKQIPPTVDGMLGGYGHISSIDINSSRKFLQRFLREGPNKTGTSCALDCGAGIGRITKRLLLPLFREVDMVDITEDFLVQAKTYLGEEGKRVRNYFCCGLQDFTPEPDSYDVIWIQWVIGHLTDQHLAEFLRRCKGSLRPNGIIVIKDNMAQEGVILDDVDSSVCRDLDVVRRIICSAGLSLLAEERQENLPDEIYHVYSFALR
Summary of the method: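 Inhibition was derived from luminescence after SAH-to-ATP conversion, scaled between no-enzyme and DMSO wells, then fitted by 4-parameter Hill. Conditions: 125 nM NTMT1, 100 uM SAM, 1 uM SPKRIA, 30 min RT.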

[4] = Primary qHTS for inhibitors of nuclear receptor binding SET domain protein 2 (NSD2) in an isogenic RCH-ACV NSD2 p.E1099K mutant (9B) (AID 1645876; active = well fitted curve in the direction sought with a large enough effect; an effect the other way counts as inactive or inconclusive; note: nearly all actives have a fitted effect of over 70% in size; note: potency is the fitted concentration of half-maximal effect)
[5] = Primary qHTS for inhibitors of nuclear receptor binding SET domain protein 2 (NSD2) in an RCH-ACV wild type WT cells (2C) (AID 1645877; active = well fitted curve in the direction sought with a large enough effect; an effect the other way counts as inactive or inconclusive; note: nearly all actives have a fitted effect of over 70% in size; note: potency is the fitted concentration of half-maximal effect)
[6] = target: Catechol O-methyltransferase (Homo sapiens) (UniProt P21964); assay: Confirmatory Screen for Target Class Profiling of Small Molecule Inhibitors of Methyltransferases (AID 1745852); details: MTase-Glo luminescence, SAH detection, recombinant enzyme; measured here: COMT max response; stronger effect = lower value
Sequence of Catechol O-methyltransferase (Homo sapiens) (P21964 whole entry, looked up): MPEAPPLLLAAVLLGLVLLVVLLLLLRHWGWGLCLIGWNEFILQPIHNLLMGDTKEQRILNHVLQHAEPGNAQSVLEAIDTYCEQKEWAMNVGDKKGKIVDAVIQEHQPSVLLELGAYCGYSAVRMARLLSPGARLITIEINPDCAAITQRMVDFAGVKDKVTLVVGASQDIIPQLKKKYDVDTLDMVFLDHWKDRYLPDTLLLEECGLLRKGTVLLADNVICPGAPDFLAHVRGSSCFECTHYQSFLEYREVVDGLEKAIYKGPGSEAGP

| SMILES | Potency [1] | Potency [2] | Potency [3] | Potency [4] | Potency [5] | activity [6] |
| --- | --- | --- | --- | --- | --- | --- |
| CSc1ccc(C(=O)N[C@@H]2CCCC[C@@H]2NC(=O)CNC(=O)c2cc(C(F)(F)F)ccc2NC(=O)NC(C)C)cc1 | 9.52 µM (active) |  |  |  |  |  |
| O=S(=O)(NC1CCC(c2cc(F)ccc2F)(S(=O)(=O)c2ccc(Cl)cc2)CC1)C(F)(F)F (stereo unspecified) | 19 µM (active) | 0.425 µM (active) |  |  |  |  |
| C[C@@H](Oc1cc(-n2cnc3ccc(OC4CCN(C)CC4)cc32)sc1C(N)=O)c1ccccc1C(F)(F)F | 8.49 µM (active) | 8.49 µM (active) | 12.6 µM (active) | 0.0325 µM (active) | 0.0258 µM (active) | -76.5% |
| O=C(Nc1ccc(S(=O)(=O)C(F)(F)F)cc1)C1=CCN(c2ncccc2C(F)(F)F)CC1 | 7.56 µM (active) | 3.01 µM (active) | inactive | 7.28 µM (active) | 10.3 µM (active) |  |
| CCCN1CCN(c2ccc(C(=O)NC3(C(=O)NCC#N)CCCCC3)cc2)CC1 | inactive | inactive |  | inactive | inactive |  |
| Cc1ccc(-c2ccc3ncc4c(c3n2)n(C2CCN(C(=O)[C@H](C)O)CC2)c(=O)n4C)cn1 | inactive | 10.7 µM (active) | 39.8 µM (active) | 0.0742 µM (active) | 0.0742 µM (active) |  |
| N#CC(c1ccnc(OCc2ccc(CN3CCOCC3)cc2)n1)c1nc2ccccc2s1 (stereo unspecified) | inactive | 10.7 µM (active) |  | inactive |  |  |
| Cc1oc2ccccc2c1CNC(=O)NCc1cccs1 | 1.9 µM (active) | inactive |  | inactive | inactive |  |
| Cc1nc2sc(C(=O)NCc3ccncc3)c(N)c2c(C)c1Cl | 2.39 µM (active) | inactive |  | inactive |  |  |
| Cn1c(=O)n(-c2ccc(C(C)(C)C#N)cc2)c2c3cc(C#Cc4cccnc4)ccc3ncc21 | inactive | 0.522 µM (active) |  | 0.0178 µM (active) | 0.0142 µM (active) |  |
| CNC(=O)c1cc(Oc2ccc3nc(N[C@@H]4CCCC[C@H]4O)sc3c2)ccn1 | 16.9 µM (active) | 8.49 µM (active) |  |  |  |  |
| O=C(NCc1cccc(O)c1)Nc1nc(-c2ccncc2)cs1 | 0.849 µM (active) | 0.301 µM (active) |  | 9.34 µM (active) | 2.35 µM (active) |  |
| COc1cc(Nc2nc3ccccc3nc2NS(=O)(=O)c2ccc(NC(=O)c3ccc(OC)c(C)c3)cc2)cc(OC)c1 | inactive | 3.79 µM (active) |  |  |  |  |
| C[C@H](C(=O)NC1CCCC1)N(C(=O)Cn1nnc(-c2ccc3c(c2)OCO3)n1)C1CCCCC1 | 19 µM (active) | 2.68 µM (active) |  |  |  |  |
| COc1ccc(F)cc1-c1cc(NC(=O)[C@@H]2CCCNC2)ncc1Cl | inactive | 1.34 µM (active) |  | 0.0649 µM (active) |  |  |
| Cc1cc(C)c2c(N)c(C(=O)NCc3ccc(Cl)cc3)sc2n1 | 13.5 µM (active) | 1.9 µM (active) | inactive |  |  |  |
| COc1cc2ncnc(Nc3ccc(F)c(Cl)c3)c2cc1NC(=O)/C=C/CN1CCCCC1 | 0.0477 µM (active) | inactive | 35.5 µM (active) | 4.17 µM (active) | 3.32 µM (active) | -45.2% |
| O=C1CCC(c2ccccc2)(C2CCN(Cc3ccc(I)cc3)CC2)C(=O)N1 (stereo unspecified) | 13.5 µM (active) | inactive |  |  |  |  |
| CN[C@H](C(=O)N[C@H](C(=O)N(C)[C@H](/C=C(\C)C(=O)O)C(C)C)C(C)(C)C)C(C)(C)c1ccccc1 | inactive | inactive |  | inactive | inactive |  |
| CCCNc1ccc2ncc(-c3ccc4[nH]ncc4c3)n2n1 | inactive | inactive | 8.91 µM (active) | 0.258 µM (active) | 0.0916 µM (active) | -53.8% |
| Cc1cccc(C)c1OCc1cc(C(=O)N2CCC(c3ccncc3)CC2)no1 | 1.2 µM (active) | 0.338 µM (active) |  | 10.3 µM (active) |  |  |
| CC(C)CCC(=O)CC1c2ccccc2C(=O)N1c1ccc2ccc(Cl)nc2n1 (stereo unspecified) | inactive | 1.51 µM (active) |  | inactive | inactive |  |
| CC1(C)CC(NC(=O)C(=O)Nc2ccc(Br)cc2)CC(C)(C)N1 | inactive | inactive |  | 8.17 µM (active) | 5.78 µM (active) |  |
| CCn1c(=O)c(-c2ccn[nH]2)cc2c(C)nc(N)nc21 | inactive | 26.8 µM (active) | inactive | 0.934 µM (active) | 1.18 µM (active) |  |
| OC1CCC(Nc2ncc3nc(Nc4c(F)cc(F)cc4F)n([C@H]4CCOC4)c3n2)CC1 (stereo partly specified) | inactive | inactive |  |  |  |  |
| CC(C)(C(=O)NCC(F)(F)C(F)(F)F)C(=O)NC1C(=O)Nc2ccccc2-c2ccccc21 (stereo unspecified) | 10.7 µM (active) | 9.52 µM (active) |  |  |  |  |
